A selection: hits, their analogues and other compounds. The true share with any hit is near 1.3%.
S1P2 ag – activates the human S1P2 receptor; activation, % at 4.5 µM; 97,000 compounds, 0.46% hits; AID 729; S1P2-expressing cell line, agonist reporter read-out; O95136; in the data active means activation above about 16%;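 further: 0% = vehicle low control and 100% = maximal reference agonist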
PTPN22 inh 2 – blocks human PTPN22 phosphatase activity; 96,000 compounds, 0.21% hits; Q9Y2R2; recombinant LYP catalytic domain, DiFMUP fluorescence; inhibition, % at 2 µM; AID 640;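 active means inhibition at 2 µM at or above a set limit, the screen mean plus 3 SD, cut at about 24% in these data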;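 further: 0% = DMSO with enzyme and 100% = enzyme fully blocked by orthovanadate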
PTPN22 act – LYP (human) phosphatase activation | 96,000 compounds, 0.11% hits | recombinant LYP, DiFMUP fluorescence; 0 = plate median, 100 = signal doubled | Q9Y2R2 | activation, % at 2 µM;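 active means activation at 2 µM above a set limit, the mean plus 5 SD, cut at about 37% in these data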
S1P2 antag – antagonists of human S1P2 receptor; 97,000 compounds, 0.21% hits; cell-based S1P2 antagonist assay, inhibition at 5 uM; inhibition, % at 5 µM; in the data active means inhibition above about 45%;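 further: CRE beta-lactamase reporter cells expressing human S1P2 stimulated with S1P; 0% = agonist at EC80 alone and 100% = agonist plus reference antagonist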
GALR2 antag – GALR2 (human) receptor antagonism; O43603; GALR2-expressing cells, antagonist mode; inhibition, % at 4 µM; 140,000 compounds, 0.39% hits; in the data active means inhibition above about 27%;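 further: cells stimulated with galanin 1-16 at roughly its EC80; 0% = agonist challenge control and 100% = basal control without agonist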
Target sequence (O43603 whole entry, looked up): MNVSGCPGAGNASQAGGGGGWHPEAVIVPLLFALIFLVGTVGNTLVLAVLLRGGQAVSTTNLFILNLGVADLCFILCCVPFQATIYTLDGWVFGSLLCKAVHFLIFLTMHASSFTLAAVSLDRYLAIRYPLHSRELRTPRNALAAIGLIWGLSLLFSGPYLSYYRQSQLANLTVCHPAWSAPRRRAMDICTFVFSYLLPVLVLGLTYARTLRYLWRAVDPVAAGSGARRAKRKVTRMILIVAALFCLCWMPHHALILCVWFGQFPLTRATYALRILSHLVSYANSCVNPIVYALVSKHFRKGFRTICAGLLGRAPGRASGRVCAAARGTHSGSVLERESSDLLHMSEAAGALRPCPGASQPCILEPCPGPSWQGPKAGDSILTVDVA
GALR2 agonist – agonists of human galanin receptor 2 (GALR2) | O43603 | GALR2-expressing cells, agonist activation read-out | activation, % (concentration not given with the values) | 140,000 compounds, 0.48% hits | AID 803; in the data active means activation above about 5%, passing the limit was not always enough;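 further: 0% = vehicle buffer wells and 100% = reference agonist at full effect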
LYP act confirm – confirmation of human LYP phosphatase activators; activation, % at 2 µM; Recombinant LYP, DIFMUP fluorescence, activation; zero set by plate's median compound well; 100 tested, under 10 active; shares compounds with PTPN22 act; call rule not given here
* marks the source's active call; other numbers are inactive results; / = no result given.

SMILES | S1P2 ag | PTPN22 inh 2 | PTPN22 act | S1P2 antag | GALR2 antag | GALR2 agonist | LYP act confirm
Cc1ccc(S(=O)(=O)NCC(c2ccco2)N2CCOCC2)cc1 (stereo not given) | / | / | / | / | -16 | -2 | /
O=C(NC(=S)NCc1ccccc1)c1ccc2c(c1)OCO2 | / | / | / | / | -1 | -1 | /
CS(=O)(=O)c1cnc(-c2ccccc2)nc1Oc1ccc(F)cc1 | -4 | -36 | 42* | 11 | -1 | -1 | -9
O=C(CCn1c(=O)[nH]c2ccsc2c1=O)N1CCN(Cc2ccc3c(c2)OCO3)CC1 | -7 | -40 | 45* | -22 | 2 | -2 | -2
O=C(CCNS(=O)(=O)c1cccs1)Nc1ccccc1F | -7 | -38 | 42* | 16 | 5 | -1 | -4
CCC(C)OC(=O)C1C(c2ccccc2)C(C(=O)O)C1c1ccccc1 (stereo not given) | -6 | -38 | 40* | -7 | -6 | -2 | -10
c1ccc(-c2nnc(SCCC3OCCCO3)o2)cc1 | -4 | -42 | 47* | 14 | -1 | -2 | -2
COc1ccc(NC(=O)CSc2nc(C)c3c(c2C#N)CCCC3)cc1 | -8 | -44 | 47* | -13 | 13 | -1 | 3
Cc1cccc(N2C(=O)C3CCC(c4ccccc4)CC3C2=O)c1 (stereo not given) | / | / | / | / | 9 | -1 | /
Cc1ccc(C23CC4CC(CC(CC(=O)N5CCOCC5)(C4)C2)C3)cc1 | 3 | 2 | -2 | -16 | -19 | 0 | /
CCCCC(=O)NCCNC(=O)c1cc(OCC(F)(F)F)ccc1OCC(F)(F)F | -3 | -41 | 38* | -35 | 1 | -1 | -1
CCOC(=O)C1=C(CSc2nc(-c3ccccc3)ccc2C#N)OC(N)=C(C#N)C1c1ccccc1 (stereo not given) | -5 | -41 | 39* | -4 | 17 | -1 | -3
CN(C)CC(C)(C)CNS(=O)(=O)c1cccc2nsnc12 | / | / | / | / | 4 | -1 | /
Cn1cnc([N+](=O)[O-])c1NC(C)(C)C | -3 | 2 | 0 | -6 | 3 | 0 | /
CN(C)c1ccc(/C=C/C=C2/SC(=S)N(c3ccccc3)C2=O)cc1 | -3 | -38 | 40* | 11 | -5 | -3 | 0
Cc1ccc2nc(NNC(=O)c3ccc(S(=O)(=O)N4CCc5ccccc5C4)cc3)sc2c1 | / | / | / | / | -3 | -3 | /
C=CCN(c1ccc(C(=O)Nc2ccc(C)c(C)c2)cc1)S(C)(=O)=O | / | / | / | / | 14 | -1 | /
S=c1[nH]ncn1-c1ccccn1 | 2 | -49 | 46* | 1 | -3 | -2 | -4
Cc1c(-c2nc(N)nc(Nc3ccccc3)n2)oc2ccccc12 | -3 | -37 | 37* | -11 | -2 | -1 | -1
O=C(CCc1nc2ccccc2[nH]c1=O)OCC(=O)c1cccc2ccccc12 | 1 | 5 | -5 | 0 | -3 | -2 | /
COCCCn1c(=N)c(C(=O)NCc2ccc3c(c2)OCO3)cc2c(=O)n3ccccc3nc21 | 1 | 5 | -7 | -26 | 7 | 0 | /
CC(C)c1ccc(/C=C(\c2nc3ccccc3[nH]2)S(=O)(=O)c2ccccc2)cc1 | / | / | / | / | 0 | -2 | /
CC(C)(C)NCCCCOc1ccc(F)cc1 | -3 | -43 | 40* | -10 | 2 | -1 | -2
O=C(Nc1ccc2nc(-c3cccnc3)[nH]c2c1)C1CCCCC1 | 1 | 12 | -11 | -12 | 12 | -1 | /
COc1ccc(-n2nc(C(=O)Nc3ccc4c(c3)OCO4)c3ccccc3c2=O)c(OC)c1 | / | / | / | / | 5 | -2 | /
SMILES | S1P2 ag | PTPN22 inh 2 | PTPN22 act | S1P2 antag | GALR2 antag | GALR2 agonist | LYP act confirm
Cc1cc(F)ccc1NCc1cccnc1 | -2 | -36 | 38* | 9 | 6 | -2 | 6
O=C(c1ccccn1)N(Cc1cc2ccccc2[nH]c1=O)C1CCCCC1 | -1 | -40 | 41* | -34 | -1 | 0 | -3
CCOC(=O)COc1ccccc1C1Nc2ccccc2C(=O)N1c1cccc(Cl)c1 (stereo not given) | -9 | 2 | -4 | -18 | 0 | 0 | /
CCc1ccccc1NC(=O)CC(O)(C(=O)OC)C(F)(F)F (stereo not given) | -3 | -37 | 37* | 0 | 9 | -1 | -4
COC(=O)[C@H](Cc1ccccc1)NC(=O)NCc1ccc(S(N)(=O)=O)cc1 | -5 | -48 | 44* | 11 | 11 | -2 | 6
OCCCCCN=c1cc(-c2ccccc2)oc2ccc(Cl)cc12 | 3 | -38 | 40* | -2 | 10 | 1 | -4
Cc1cc(/C=C2\SC(=S)N(Cc3ccco3)C2=O)c(C)n1-c1cccnc1 | -5 | 11 | -7 | -17 | 4 | -2 | /
Cc1ccc(S(=O)(=O)Nc2nc3ccccc3nc2NCc2ccc3c(c2)OCO3)cc1C | / | / | / | / | -17 | -1 | /
O=C(NC(=S)NCc1ccccc1)C1CCCCC1 | -1 | -35 | 39* | -24 | -14 | -2 | 4
Nc1nnnn1/N=C/C=C/c1ccccc1 | / | / | / | / | 0 | -2 | /
Cc1cc(N2CCN(c3ccccc3)CC2)n2nnnc2n1 | / | / | / | / | 2 | 0 | /
Cc1nc(C)c(C(=O)OCC(=O)N2CCN(c3ccccc3)CC2)s1 | -5 | -37 | 40* | -5 | -1 | -1 | 4
CCC(=O)NC(C)C(c1cccs1)N1CCN(c2ccccc2)CC1 (stereo not given) | -5 | -48 | 43* | 8 | 1 | -1 | 4
O=C(NNC1=C(C(=O)C(F)(F)F)CCC1)c1ccc(Cl)cc1 | -5 | -40 | 45* | -16 | -3 | 0 | 0
CCOc1cc(/C=N/Nc2nc(-c3cccc(S(=O)(=O)N4CCCC4)c3)cs2)ccc1O | / | / | / | / | 4 | 1 | /
COC(=O)C1=C(CSc2nncn2C)NC(=O)NC1c1ccc(F)cc1 (stereo not given) | -7 | -46 | 50* | -1 | 1 | -4 | 6
c1ccc2c(c1)ncn2Cc1nnc2sc(-c3ccncc3)nn12 | 0 | -56 | 51* | 2 | -11 | 0 | 7
CCCc1nnc(SCC(=O)N2C(C)CCCC2C)n1CC1CCCO1 (stereo not given) | -4 | 10 | -7 | -23 | 1 | 1 | /
O=C(O)CCS(=O)(=O)c1nc(-c2cccs2)cc(C(F)(F)F)n1 | -2 | -1 | 2 | 12 | 3 | -2 | /
COc1ccc(S(=O)(=O)Nc2ccc(O)c(Sc3ncn[nH]3)c2)cc1 | 1 | 3 | -2 | -24 | 3 | -1 | /
COc1ccc(C2Nc3ccccc3C(=O)N2c2ccccc2)cc1CSc1ccccn1 (stereo not given) | / | / | / | / | 8 | -1 | /
O=C(O)CCn1[nH]c(=O)c2ccccc2c1=O | -4 | -36 | 37* | -9 | -3 | -3 | 8
CCOc1ccc(CN2CCNC(=O)C2CC(=O)OC)cc1 (stereo not given) | -5 | -38 | 37* | 5 | -7 | -2 | -5
COc1cc2nc(SCC(N)=O)n(CCC3=CCCCC3)c(=O)c2cc1OC | -3 | -42 | 41* | 15 | 4 | -2 | -3

Screens from PubChem.
